# Source: PubChem (The Scripps Research Institute Molecular Screening Center)
# This is a sample that favours compounds with a hit; in the whole collection about 4.8% have one here.
# DAX1 inh-1 = blocks DAX1 repression of SF-1 activated StAR promoter; HEK293T StAR-luciferase reporter, SF-1/DAX-1 repression relief; inhibition, % at 6.8 µM; 1.1% of 370,000 active; AID 652010;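 active means inhibition above the mean over all tested compounds plus 3 SD, cut at about 3.6% in these data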;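 further: 0% = DAX-1 cells with DMSO and 100% = cells lacking DAX-1 with DMSO; higher inhibition means more luminescence from relief of DAX-1 repression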
# DAX1 inh-2 = NR0B1 (DAX1) inhibition. P51843. HEK293 Gal4-DAX1 luciferase reporter, luminescence. inhibition, % at 6.75 µM. 0.99% of 340,000 active;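 active means inhibition above the mean over all tested compounds plus 3 SD, cut at about 4.2% in these data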;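 further: 0% = DAX1-transfected cells with DMSO and 100% = empty-vector control cells with DMSO; inhibition shows as a rise in luminescence from relieved DAX1 repression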
# Target sequence (P51843 207-470 limits assumed): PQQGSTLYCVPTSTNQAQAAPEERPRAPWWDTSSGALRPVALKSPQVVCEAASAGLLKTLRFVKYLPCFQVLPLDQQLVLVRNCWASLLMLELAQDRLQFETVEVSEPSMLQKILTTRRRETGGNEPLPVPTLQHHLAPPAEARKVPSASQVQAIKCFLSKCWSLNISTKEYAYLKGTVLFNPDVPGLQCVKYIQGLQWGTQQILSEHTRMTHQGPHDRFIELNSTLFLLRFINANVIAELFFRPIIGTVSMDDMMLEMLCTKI
# hgDAF-12 ag = activates the H. glycines DAF-12 receptor ligand-binding domain; HEK293 GAL4-hgDAF12 UAS-luciferase reporter, agonist luminescence; normalized to butyrate control; activation, % at 6.8 µM; 1.8% of 370,000 active;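 active means activation above a cutoff set at the mean of all screened compounds plus 3 SD, cut at about 10% in these data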;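 further: 0% = DMSO wells and 100% = sodium butyrate wells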
# ssDAF-12 act = activates DAF-12 receptor from parasite S. stercoralis | HEK293 ssDAF-12/GRIP1 lit1-tk-luc reporter, luminescence; % of 3 µM dafachronic acid response | activation, % at 6.8 µM | 1% of 370,000 active;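 active means activation above the mean over all tested compounds plus 3 SD, cut at about 0.9% in these data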;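 further: 0% = DMSO-only wells and 100% = 3 µM delta7-dafachronic acid wells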
# SMARCA2 activ = SMARCA2 function activation, primary screen. MG213 cells, MMTV-luciferase reporter, dexamethasone, overnight. activation, % at 9.1 µM. 1% of 370,000 active; in the data active means activation above about 7.8%;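 further: 0% = vehicle wells and 100% = reference activator wells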
# hcDAF12 agonist = H. contortus DAF-12 activation, primary screen. HEK293 hcDAF-12 lit1-tk-luc reporter, luminescence; 0% DMSO, 100% Δ7-dafachronic acid. activation, % at 6.8 µM. 1.4% of 370,000 active;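 active means activation above the mean of all tested compounds plus 3 SD, cut at about 5.5% in these data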;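 further: 100% = response to 3 µM Δ7-dafachronic acid high control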
# SMARCA2 conf = confirmation of SMARCA2 (BRM) function activators; shares compounds with SMARCA2 activ; MG213 cells, MMTV-luciferase with dexamethasone, luminescence, overnight; MG213 cells expressing E1A, Rb sequestered; DMSO wells 0%, reference activator 100%; activation, % at 9.1 µM; 30% of 3,500 active; AID 652260;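 active means activation above its plate's cutoff, the mean activation of tested wells plus 3 SD, cut at about 7.9% in these data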
# VP16 Luc act = activates GAL4-VP16 luciferase, flagging SMARCA2 activator hits; shares compounds with SMARCA2 activ; HEK293 GAL4-VP16 pG5luc reporter, luciferase luminescence; scaled: DMSO wells 0%, SAHA wells 100%; activation, % at 9.1 µM; 41% of 3,500 active; AID 686939;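 active means activation above the solvent-only control well mean plus 3 SD, averaged across control plates, cut at about 5.2% in these data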
# * hit, by the source's call; . = no result shown.
SMILES,DAX1 inh-1,DAX1 inh-2,hgDAF-12 ag,ssDAF-12 act,SMARCA2 activ,hcDAF12 agonist,SMARCA2 conf,VP16 Luc act
CCc1c(C)nc2c(C)cccc2c1SCCC#N,0,1,-1,-1,4,-1,.,.
C/C(=N\Nc1ccccn1)c1cccs1,3.9*,3,10,0,10.0*,3,11*,6.4*
O=C(Nc1ccc(-c2cn3c(n2)SCC3)cc1)c1ccco1,0,-1,7,-1,14*,2,8,10*
Cn1ncc([N+](=O)[O-])c1C(=O)N/N=C/c1c[nH]c2ccccc12,-1,1,3,0,-2,4,.,.
CCn1c(=O)cc(SCC(=O)Nc2ccc(C)cn2)c2ccccc21,-1,2,7,-1,9.2*,1,15*,0
COc1ccc(C=Nn2c(-c3n[nH]c4c3CCC4)n[nH]c2=S)cc1OCc1ccccc1,0,.,-2,-2,-2,-2,.,.
CCn1c(=O)cc(SCC(=O)NCc2ccc(C)cc2)c2ccccc21,0,2,-1,-1,-3,-2,.,.
CC1(c2ccc3ccccc3c2)NC(=O)N(CC(=O)NCc2cccs2)C1=O (stereo not given),0,1,0,-1,9.6*,-2,0,1
O=C1OC(/C(=C\Nc2cc(Cl)ccc2O)[N+](=O)[O-])c2ccccc21 (stereo not given),-2,-1,-3,-1,33*,-3,5,-1
Cc1ccc(C(=O)c2c3ccc(C(F)(F)F)cc3nn2CCC(N)=O)cc1,0,-1,3,0,4,3,.,.
O=C(CCN1C(=O)c2ccccc2C1=O)c1cnc[nH]1,-1,.,2,-1,-3,0,.,.
Cc1ccc(C(=O)Nc2ccc(NC(=O)c3cccs3)cc2)cc1[N+](=O)[O-],0,0,-2,-2,9.0*,-1,4,1
CCC(=O)Nc1c(C(=O)Nc2ccc3c(c2)OCCO3)oc2ccccc12,3,0,9,0,0,4,.,.
COc1ccc(CCNC(=O)Nc2nc(C(N)C3CCCCC3)cs2)cc1OC (stereo not given),0,.,-1,-1,-4,-1,.,.
Cc1oncc1C(=O)Nc1ccc2ccccc2c1,3.8*,0,9,0,9.1*,3,9.3*,5
CSc1nsc(SCC(=O)Nc2ccccc2)n1,1,-1,4,0,8.8*,3,6,1
CCN(CC)S(=O)(=O)c1ccc(N(C)Cc2cccnc2)nc1,0,0,-2,-1,-1,-1,.,.
CC1=C(O)c2ccccc2C(=O)C1=O,-1,.,0,-2,0,-2,.,.
CCc1noc2cc(-c3ccccc3)n(C)c(=O)c12,3,.,13*,0,9.7*,3,14*,6.8*
CCCC(=O)Nc1ccc(-c2csc(NNC(C)=O)n2)cc1,0,-1,1,-1,12*,-1,-2,2
COC(=O)C(C)N1C(=O)S/C(=C\c2ccc(-c3ccc(C(=O)O)cc3C)o2)C1=O (stereo not given),1,0,6,0,11*,1,9.8*,10*
CC1CCN(S(=O)(=O)c2ccc3nc(-c4ccccn4)cc(C(=O)NCCN(C)Cc4ccccc4)c3c2)CC1,-1,0,-1,-1,8.3*,-1,27*,0
Cc1sc2nc3c4ccccc4c(NCc4ccco4)nn3c(=O)c2c1C,3,3,14*,0,13*,7.5*,43*,19*
CC(=O)N1CCN(c2ccc(NC(=O)c3ccccc3Cl)cc2)CC1,0,0,3,-1,0,0,.,.
Cc1ocnc1C(=O)Nc1ccc(Cl)cc1,3,1,6,-1,9.3*,2,6,5
SMILES,DAX1 inh-1,DAX1 inh-2,hgDAF-12 ag,ssDAF-12 act,SMARCA2 activ,hcDAF12 agonist,SMARCA2 conf,VP16 Luc act
COc1ccccc1-c1nnc(SCc2ccccn2)n1C,0,1,0,-1,0,-1,.,.
Cc1ccc(O)c(C2=Nc3ccccc3N=C(c3cccs3)C2)c1,0,-1,1,-1,-2,1,.,.
COc1ccc(C2CC(c3ccc(OC)c(OC)c3)=NN2C(=O)c2ccccc2)cc1 (stereo not given),0,0,-1,-2,13*,-1,13*,3
COc1ccc([C@H]2CC(=O)C=C(c3ccc(F)cc3OCc3ccccc3)C2)cc1OC,-2,-2,-5,-2,0,-3,.,.
O=C(COC(=O)c1ccc([N+](=O)[O-])o1)Nc1ccc(F)cc1,-2,-1,0,-1,2,0,.,.
O=C(OCC(F)(F)C(F)F)c1ccccc1C(=O)Oc1ccc(F)cc1F,0,0,3,0,-1,-1,.,.
Cc1ccnc(N(C(=O)c2cccs2)C(=O)c2cccs2)c1,2,3,13*,0,11*,2,8.3*,6.8*
CN1CCC(=NNC(=O)C(=O)Nc2ccccc2)CC1,1,1,3,-1,8.2*,1,6,2
Cc1ccc(NC(=O)C2C(C(=O)O)C3C=CC2C32CC2)cc1 (stereo not given),0,-1,1,-1,9.8*,-2,-1,2
Cc1oncc1C(=O)Nc1cccc2ccccc12,0,0,3,-1,-2,-2,.,.
COc1ccc(/C=C/C(=O)O)cc1S(=O)(=O)NC1CCS(=O)(=O)C1 (stereo not given),0,-1,-2,0,3,-1,.,.
O=C1CN(C(=S)NC(=O)c2ccc(-c3ccccc3)cc2)CCN1,0,2,-1,0,10*,2,7,4
O=C(NCc1ccco1)c1ccc(-c2cccc(Cl)c2)o1,1,0,4,-1,9.6*,1,13*,5.3*
O=C(O)c1cnn2c(-c3ccc(F)cc3)ccnc12,0,1,-3,-1,7,2,.,.
Cc1ccc(-c2nnc(-c3cccs3)o2)cc1,4.4*,2,11*,1.4*,10.0*,8.8*,8.2*,9.2*
COc1ccc(C(=O)NC(=S)N2CCNC(=O)C2)cc1Br,0,3,0,-1,0,2,.,.
Cc1ccc(-c2cn(-c3ccccc3)c(SCC(N)=O)n2)cc1C,2,0,7,-1,9.8*,0,3,6.6*
O=[N+]([O-])c1ccc(/C=C/c2ccc3cccc([N+](=O)[O-])c3n2)cc1,-1,1,5,-1,0,-1,.,.
O=C(CSc1nnc(-c2cccnc2)n1-c1ccccc1)c1ccccc1Cl,0,.,4,0,8.6*,-1,2,1
